The supplement of paper PMC6555819

system: RARb homodimer (NR concentration 270 nM); experiment: PBM binding z-score (relative to random genomic background probes); higher = stronger binding; sequences stand for … in GC…GCGATTGACAGCGTAGAATGAAGG
Method in brief: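 Binding z-scores take random background probes as their reference. They come from custom Agilent 4×180K protein-binding microarrays incubated 1 h with ligand-free nuclear receptor dimers, with antibodies against each partner (one per run) detecting binding. Scanned fluorescence was regression-normalized.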

**Q.** Which PBM binding z-score does the source give for GTACAAAGGTGAATAGGTCGTTGATGAGTAGGCG here?
**A.** 3.11

**Q.** With CGGCCAAGGTCAGAGAGGTCAGTGAATGCCGAGT as the sequence, how does the PBM binding z-score read?
**A.** 5.45

**Q.** TCTCGGAGGACACGAAGGTCAGAGCCTTCCAGAG was tested. Which PBM binding z-score did it give?
**A.** 3.54

**Q.** Which PBM binding z-score does the source give for CCAGACAGGTGAAAGGTAACTCAGTCTGGTACGC here?
**A.** 0.781

**Q.** For ATATGAAGGTTAGCTGGGGTCATTCAGACTAGGC, which PBM binding z-score is on record?
**A.** 4.37

**Q.** How did the PBM binding z-score turn out when CCAGACAGGTGAGAAGGTACCTCAGCCTCGATTA was run?
**A.** 0.101

**Q.** For GTACCAAGGTGAATAGCTCGTTGATGAGTAGGCG, which PBM binding z-score is on record?
**A.** 0.121

**Q.** With AGACCAAGGTGATCGTGAGGTCGTTGATACTAAC as the sequence, how does the PBM binding z-score read?
**A.** 1.51

**Q.** TCTTGTAGGTCAACAGGAGGTTAAGAAAGATCGA was tested. Which PBM binding z-score did it give?
**A.** 3.98

**Q.** With CGTCCAAGGTCAAAGGTCTGTGAAGAGATGACGG as the sequence, how does the PBM binding z-score read?
**A.** 4.1

**Q.** GCTATTAGTTTAAAGGGCAACCGAATGATTCTCG was tested. Which PBM binding z-score did it give?
**A.** 2.38

**Q.** How did the PBM binding z-score turn out when ATCTCTAGGTAAAGTTCCGTGAAAGATCGATAGA was run?
**A.** -0.0472

**Q.** How did the PBM binding z-score turn out when GTACCAAGGTGAATAGGTCGTTCATGAGTAGGCG was run?
**A.** 1.96

**Q.** With CAAACTCGGTCACCGGAAGGTCAAAGTCCGCATG as the sequence, how does the PBM binding z-score read?
**A.** 5.22

**Q.** For GCTGCTAGGTCAGGTCGGTCAGCTAACGGGTACG, which PBM binding z-score is on record?
**A.** 3.44

**Q.** With TCGAGTAGGTTACCAACGGGGCATTCAGCTTTCT as the sequence, how does the PBM binding z-score read?
**A.** 0.583

**Q.** Which PBM binding z-score does the source give for CCTCGGAGGACACAAGGTCAGAGCTGTCCGCTTT here?
**A.** 3.68

**Q.** For CCTTACGGGTCACTCCAGGTTATAGCTTCGGAGT, which PBM binding z-score is on record?
**A.** 3.13

**Q.** For ATCTCTAGGTAAAGATTGTTCAGTGAATGCAAAT, which PBM binding z-score is on record?
**A.** 0.0182

**Q.** How did the PBM binding z-score turn out when CGAGACAGGTGAGAAGGTAACTCAGCCTCGATTA was run?
**A.** 0.319

**Q.** ATCTCTAGGTAAAGATAGTTCCGTGAATGCAAAT was tested. Which PBM binding z-score did it give?
**A.** -0.314

**Q.** For GCAGACAGGTGAAACGCAGTTAACTCAGGGTGGC, which PBM binding z-score is on record?
**A.** -0.134

**Q.** With CGTCCAAGGTCAAAGCTCAGTGAAGAGATGACGG as the sequence, how does the PBM binding z-score read?
**A.** 3.72

**Q.** With CCTACTGGGCCATCAGGTCTTTGATATCAACGTT as the sequence, how does the PBM binding z-score read?
**A.** 0.24

**Q.** With CGTACTGGGCCAAGGTCATTGATCAGTCAAAGCA as the sequence, how does the PBM binding z-score read?
**A.** 3.36

**Q.** For AGAATGAGGTTACCAAAGATCATGGAAACGCTTG, which PBM binding z-score is on record?
**A.** 0.797

**Q.** Which PBM binding z-score does the source give for ATCTCTAGGTAGCCAAGTTCAGTGAATGCCGAAC here?
**A.** 0.866

**Q.** For ATATGTAGGTTAAGGGTCATTCACGTTGGTTCGC, which PBM binding z-score is on record?
**A.** 3.78

**Q.** Which PBM binding z-score does the source give for TCTGCTAGGTCAACGATGGTCAGCTGATCTGCTA here?
**A.** 3.36

**Q.** With ACTATTACTTGACTTAGGGCAACCGATACGACGC as the sequence, how does the PBM binding z-score read?
**A.** 1.06

**Q.** Which PBM binding z-score does the source give for CAAACTATGTCACGAAAGGTCAAAGTCGAATGAC here?
**A.** 5.15

**Q.** How did the PBM binding z-score turn out when CCGACTGGGGCAAAGGTTAACATACTCAGTACGA was run?
**A.** 2.4

**Q.** TCTTGTAGATCAATAGAGGTTAAGAGAGTGCGCT was tested. Which PBM binding z-score did it give?
**A.** 1.02

**Q.** With TAGCCTAGGTCAGATCGGGCCAGCATACGCTATA as the sequence, how does the PBM binding z-score read?
**A.** 2.06

**Q.** TCTTGTAGATCAAGCAGGTTAAGAGAGCCTGAGT was tested. Which PBM binding z-score did it give?
**A.** 0.0574

**Q.** For AGATTGAGGTTATTAAGATCAGGGAATTGCGGTC, which PBM binding z-score is on record?
**A.** 1.06

**Q.** With ACTATTAGTTGTCTTAGGGCAACCGATACGACGC as the sequence, how does the PBM binding z-score read?
**A.** 0.406

**Q.** How did the PBM binding z-score turn out when ATATGTAGGTTAGCTGGGGTCATTAAGACTAGGC was run?
**A.** 3.6

**Q.** Which PBM binding z-score does the source give for TCTTGTAGATCAGCTGGTTAAGAAAGCTGGCCAA here?
**A.** -0.771

**Q.** How did the PBM binding z-score turn out when TGTCAAAGTTCAAAGGTAACGCAAGTATCCACAC was run?
**A.** 3.97
